Our source for the Potency values is PubChem BioAssay AID624170 (National Center for Advancing Translational Sciences (NCATS), 2012).

Hit rate of the full screen: of about 410,000 compounds, about 850 (0.21%) were called active. Inconclusive results (about 2%) are left out. Calls follow the shape of the dose curve; as a rule, active = well fitted inhibition curve with a large enough effect; inconclusive = small, poorly fitted or top-dose-only effect, or another doubt; inactive = no such curve, though single readings can be large or run the other way. The list comes from a sample in which actives are over-represented; it also holds similar structures and randomly drawn compounds. A call without a number means that no potency is given here.
Potency is read from the fitted curve at half-maximal effect.

Glutaminase kidney isoform, mitochondrial (Homo sapiens), sequence (O94925 whole entry, looked up, canonical isoform): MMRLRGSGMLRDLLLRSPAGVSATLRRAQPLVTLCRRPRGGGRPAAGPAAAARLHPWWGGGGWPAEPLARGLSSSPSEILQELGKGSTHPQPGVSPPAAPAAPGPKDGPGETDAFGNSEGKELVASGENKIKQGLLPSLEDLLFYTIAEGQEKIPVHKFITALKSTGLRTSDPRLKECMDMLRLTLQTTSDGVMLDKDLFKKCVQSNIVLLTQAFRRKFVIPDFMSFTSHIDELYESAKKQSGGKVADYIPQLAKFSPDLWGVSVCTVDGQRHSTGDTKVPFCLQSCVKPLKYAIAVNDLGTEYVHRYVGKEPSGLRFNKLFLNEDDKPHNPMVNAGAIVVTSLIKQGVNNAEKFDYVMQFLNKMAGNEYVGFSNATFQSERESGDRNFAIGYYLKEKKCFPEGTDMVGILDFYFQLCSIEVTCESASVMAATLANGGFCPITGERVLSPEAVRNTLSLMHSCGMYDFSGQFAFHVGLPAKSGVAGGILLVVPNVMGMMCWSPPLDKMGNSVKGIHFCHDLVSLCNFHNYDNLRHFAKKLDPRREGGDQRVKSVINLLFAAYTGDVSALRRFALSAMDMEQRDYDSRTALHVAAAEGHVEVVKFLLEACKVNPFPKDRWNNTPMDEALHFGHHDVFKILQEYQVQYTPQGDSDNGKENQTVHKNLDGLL

This test addresses Glutaminase kidney isoform, mitochondrial (Homo sapiens) (UniProt O94925). Kind of test: qHTS for Inhibitors of Glutaminase (GLS). The settings on record: GLS enzymatic activity, qHTS titration; series mostly up to 45.5 µM. The text has this:
Glutaminase (GLS) catalyzes the hydrolysis of glutamine into glutamate and ammonia. It plays a critical role in glutaminolysis, which is an important energy source for proliferating cells. It was shown that c-Myc, an oncogenic transcription factor known to regulate microRNAs and to stimulate cell proliferation, increases glutamine metabolism by stimulating the expression of GLS via direct suppression of miR23a and miR23b.
GLS is also thought to play a pathogenic role on HAD using a human HIV-1 infected macrophage system. […] GLS inhibition limits glutamate release and provides neuroprotection against HIV-1 infected macrophages.
The overall goal of this project is to identify small molecule inhibitors of GLS through quantitative high throughput screening (qHTS) of the MLSMR. A validated potent and selective inhibitor can be used as a tool molecule to further study the pharmacology of its target as well as explore its potential therapeutic application in cancer and inflammatory neurological disorders, such as HIV1-associated dementia (HAD) and multiple sclerosis.
NIH Chemical Genomics Center [NCGC]
NIH Molecular Libraries Probe Centers Network [MLPCN]
Assay Submitter (PI): Barbara S. Slusher, Johns Hopkins University
Three 3 uL of hKGA is dispensed into black well 1536-well plates in 45 mM KH2PO4 (pH 8.2), 0.02% Tween-20. Then 23 nL of compounds are added through pin tool transfer. To this, 1 uL of 1mM L-Glutamine and 1 uL of a solution of L-Glutamateoxidase, HRP, Amplex red are added. Plate is centrifuged for 25 sec before an initial fluorescence read is obtained on the ViewLux, after 30 min of RT incubation, the final read is taken on the ViewLux.
A general note: Quantitative high-throughput screening tests each substance at several concentrations.
Consider `NCCCCC(N)C(=O)O` (stereo not given), for which the Potency result was “inactive”.

For the compound `Cn1cnc2c1c(=O)n(Cc1c(Cl)cccc1Cl)c(=O)n2C`, the Potency was 20 µM (active).

Take `COc1ccc(-n2c(O)c(C=NCC(c3ccco3)N3CCCC3)c3ccccc3c2=O)cc1OC` (stereo not given): the Potency entry is “inactive”. With `C/C=C1\C2C=C(C)CC1(N)c1ccc(=O)[nH]c1C2` (stereo not given), the Potency entry is “inactive”.

As for `CC(=O)OC1C([N+]2(C)CCCCC2)C[C@H]2C3CC[C@H]4C[C@H](OC(C)=O)C([N+]5(C)CCCCC5)CC4(C)C3CCC12C` (stereo not given in full), the Potency result is “inactive”. On to `Cc1ccc(NC(=O)c2cc(S(=O)(=O)NCCC3=CCCCC3)ccc2F)cc1C`, for which the Potency entry is “inactive”. For `CC(NC(=O)CCc1cn(Cc2ccccc2Cl)c2ccccc12)c1ccccc1` (stereo not given), the Potency result was “inactive”. Take `CC(C)CCN(C(=O)Nc1ccc(Cl)c(Cl)c1)C(C)c1cccs1` (stereo not given): the Potency entry is “inactive”. Turning to `CCC(C)[C@@H](N)C(=O)O` (stereo not given in full), the Potency entry was “inactive”.

With `CCOc1ccc(N/C(N)=N/c2nc(C)c(C)c(=O)[nH]2)cc1`, the Potency entry is “inactive”.

Take `CCOC(=O)Nc1ccc2c(c1)N(C(=O)CCCl)c1ccccc1[S@]2=O`: the Potency result was “inactive”. With `CC(C)OCCCNc1nc2c(c(=O)n(Cc3ccccc3F)c(=O)n2C)n1C`, the Potency was 12.6 µM (active).

Take `CCOC(=O)c1ccc(NC(=O)CSc2nc3c([nH]c4ccccc43)c(=O)n2C)cc1`: the Potency result was “inactive”. Regarding `O=C(CCSCc1ccccc1F)N1CCN(c2ccc(Cl)cc2)CC1`, the Potency result was “inactive”. Regarding `COc1ccc(C2=NOC3(CC(=O)N(c4ccc(Cl)cc4)C3=O)C2)c(OC)c1` (stereo not given), the Potency result is “inactive”. Take `COc1ccc(S(=O)(=O)NCc2cccn2Cc2cccc(C)c2)cc1Cl`: the Potency entry is “inactive”. As for `CC1(C)NC(=O)N(CC(=O)Nc2ccc(-c3ccccc3)cc2)C1=O`, the Potency result was “inactive”. As for `CCN(CC)C(=O)CSc1nc2ccsc2c(=O)n1Cc1ccccc1Cl`, the entry is “inactive”; as for `C/C=C/C=N/NC(=O)c1ccncc1`, “inactive”.

Regarding `CCCC[C@H]1C(=O)N(c2ccccc2)N(c2ccc(O)cc2)C1=O`, the Potency entry is “inactive”. As for `CCOC(=O)CSc1nc2c(c(=O)n(Cc3ccccc3Cl)c(=O)n2C)n1C`, the figure is 7.94 µM (active); as for `COc1cc2c(cc1OC)[C@@H](Cc1cc(OC)c(OC)c(OC)c1)[N+](C)(CCCOC(=O)CC/C=C/CCC(=O)OCCC[N+]1(C)CCc3cc(OC)c(OC)cc3[C@H]1Cc1cc(OC)c(OC)c(OC)c1)CC2` (stereo not given in full), “inactive”. With `O=C(O)CCC(=O)O`, the Potency result is “inactive”. Then `O=C1C(c2[nH]c3ccccc3c2O)=Nc2ccccc21`, with “inactive”; and `CCOc1ccc(N(CC)C(=O)c2cc3c(=O)oc4ccccc4c3s2)cc1`, with “inactive”; and `CO[C@H]1C[C@@H](O[C@@H]2[C@@H](C)O[C@@H](O[C@@H]3/C(C)=C/CC4C[C@@H](C[C@]5(C=C[C@@H](C)[C@H](C6CCCCC6)O5)O4)OC(=O)[C@@H]4C=C(C)[C@@H](O)[C@H]5OC/C(=C\C=C\[C@@H]3C)[C@]54O)C[C@H]2OC)O[C@@H](C)[C@@H]1O`, with “inactive”. As to `COc1cc([C@@H]2c3cc4c(cc3[C@@H](O[C@@H]3O[C@@H]5CO[C@@H](C)O[C@H]5[C@H](O)[C@H]3O)[C@H]3COC(=O)[C@H]23)OCO4)cc(OC)c1OP(=O)(O)O`, the Potency result was “inactive”. Consider `CCCCC(=O)OCC(=O)[C@H]1[C@H](C)C[C@@H]2[C@@H]3C[C@@H](F)C4=CC(=O)C=C[C@]4(C)[C@@]3(F)[C@@H](O)C[C@@]21C`, for which the Potency entry is “inactive”.

For `CN1C(=O)C[C@H](c2ccccc2)C1=O`, the Potency entry is “inactive”. Turning to `O=C(O)c1cccc(S(=O)(=O)Nc2ccc(O)cc2Sc2nc3ccccc3s2)c1`, the Potency is 14.1 µM (active). For the compound `COc1ccc(Cl)cc1S(=O)(=O)Nc1cccc(C(=O)O)c1`, the Potency result is “inactive”. Regarding `O=C(O)/C=C/C(=O)NNc1ccc([N+](=O)[O-])cc1`, the Potency is 11.2 µM (active). As to `Cc1ccc(-n2c(SCC(=O)NCCC3=CCCCC3)nc3n[nH]c(C)c3c2=N)cc1Cl`, the Potency entry is “inactive”. As for `COc1cc(Cl)c(C)cc1NC(=O)CCc1nc2cccnc2n1Cc1cccs1`, the Potency result is “inactive”. For the compound `O=C(Nc1cccc(Cl)c1)c1csnn1`, the Potency entry is “inactive”. Turning to `Cc1nc(N2CCOCC2)c2c(C(=O)NCc3cccc(Cl)c3)c(C)oc2n1`, the Potency entry is “inactive”. Consider `Cn1c(SCC(=O)N/N=C/c2ccc(O)c(O)c2)nc2ccccc21`, for which the Potency is 17.8 µM (active). Then `COc1ccc2c(c1)c(=O)c(S(=O)(=O)c1ccc(F)cc1)cn2CC(=O)Nc1ccc(C)cc1C`, with “inactive”; and `FC(F)(F)COc1nc(N2CCCCC2)nc(N2CCNCC2)n1`, with “inactive”; and `O=C(Nc1ccccc1Cl)/C(Cl)=C(\Cl)S(=O)c1ccccc1` (stereo not given), with 1.78 µM (active). As for `COc1nc(NC2CCCCC2)nc(N2CCCCCC2)n1`, the entry is “inactive”; as for `COc1ccc(CCNC(=O)CCCCn2c(=O)c3ccccc3n(Cc3ccccc3)c2=O)cc1OC`, “inactive”; as for `COc1ccc(C2(C#N)CCC(C(=O)O)CC2)cc1OC1CCCC1` (stereo not given), “inactive”.

Regarding `Cc1cn([C@H]2CC(F)[C@@H](CO)O2)c(=O)[nH]c1=O` (stereo not given in full), the Potency entry was “inactive”. As to `CC(=O)OC[C@H]1O[C@@H](O[C@H]2[C@H](O)[C@@H](OC(=O)c3ccccc3C(=O)O)[C@H](O)O[C@@H]2COC(C)=O)[C@H](O)[C@@H](OC(=O)c2ccccc2C(=O)O)[C@@H]1O`, the Potency result was “inactive”. On to `C[C@]12CC[C@@H]3c4ccc(O)cc4C[C@@H](CCCCCCCCCS(=O)CCCC(F)(F)C(F)(F)F)C3[C@@H]1CC[C@@H]2O` (stereo not given in full), for which the Potency entry was “inactive”. As for `O=C(Nc1ccc(Oc2ccccc2)cc1)C1CCN(S(=O)(=O)c2ccc(Cl)cc2)CC1`, the Potency result is “inactive”. Regarding `O=C(Cn1nc(C(=O)O)c2ccccc2c1=O)Nc1ccc(F)cc1`, the Potency entry is “inactive”. With `Cc1cc(C)c2c(c1)c(C)cc1nnc(SCC(=O)NCc3ccco3)n12`, the Potency entry was “inactive”.

As to `C=C1c2c(Cl)ccc(O)c2C(O)=C2C(=O)[C@]3(O)C(O)=C(C(N)=O)C(=O)[C@@H](N(C)C)[C@@H]3[C@@H](O)C12` (stereo not given in full), the Potency was 10 µM (active). As to `CCOc1cccc(CC(=O)N2CCc3c([nH]c4ccccc34)C2c2ccc(F)cc2)c1OCC` (stereo not given), the Potency entry is “inactive”. Then `COC(=O)CCCCC1=CCC2C(=O)C=C(O)C2C1` (stereo not given), with 12.6 µM (active); and `CCOC(=O)c1sc(NC(=O)/C=C/c2ccc(C(C)C)cc2)c(C(=O)OCC)c1C`, with “inactive”. Then `C=C1C(=CC=C2CCC[C@]3(C)[C@@H]([C@H](C)C=C[C@H](C)C(C)C)CC[C@@H]23)C[C@@H](O)C[C@@H]1O`, with “inactive”; and `O=C(O)c1ccc2c(c1)N(Cc1ccc(F)cc1)C(=O)c1ccccc1S2=O` (stereo not given), with “inactive”. As for `CCCN(CC)[C@@H](CC)C(=O)Nc1c(C)cccc1C`, the Potency entry was “inactive”. Take `O=[N+]([O-])c1c(NCCO)cc(Sc2nc3ccccc3s2)c2nonc12`: the Potency result was “inactive”. `Cc1ccc(Cl)cc1NC(=O)CCC(=O)N1CC(C)Sc2ccccc21` (stereo not given): the Potency result is “inactive”. Take `COc1ccc2c(c1)C(=O)Nc1cc(Cl)ccc1N2`: the Potency was 12.6 µM (active). For the compound `Cc1ccnc(-n2sc3ccccc3c2=O)n1`, the Potency was 10 µM (active).
